Assay outcomes: PubChem, National Center for Advancing Translational Sciences (NCATS)
The list is not random: actives were taken first. Their share in the collection is about 7.6%.
hERG WT inh = blocks the wildtype human KCNH2 potassium channel; 0.37% of 340,000 active; activity change, % at 1.84 µM; Q12809; U2OS, BacMam KCNH2, thallium flux FluxOr; stronger effect = lower value;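 active = maximum activity change below -70%; inconclusive = maximum activity change between -70% and -50%; inactive = maximum activity change above -50%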; also: % is scaled to controls: 0 for no effect and ±100 for the full control effect
Target sequence (Q12809 whole entry, looked up): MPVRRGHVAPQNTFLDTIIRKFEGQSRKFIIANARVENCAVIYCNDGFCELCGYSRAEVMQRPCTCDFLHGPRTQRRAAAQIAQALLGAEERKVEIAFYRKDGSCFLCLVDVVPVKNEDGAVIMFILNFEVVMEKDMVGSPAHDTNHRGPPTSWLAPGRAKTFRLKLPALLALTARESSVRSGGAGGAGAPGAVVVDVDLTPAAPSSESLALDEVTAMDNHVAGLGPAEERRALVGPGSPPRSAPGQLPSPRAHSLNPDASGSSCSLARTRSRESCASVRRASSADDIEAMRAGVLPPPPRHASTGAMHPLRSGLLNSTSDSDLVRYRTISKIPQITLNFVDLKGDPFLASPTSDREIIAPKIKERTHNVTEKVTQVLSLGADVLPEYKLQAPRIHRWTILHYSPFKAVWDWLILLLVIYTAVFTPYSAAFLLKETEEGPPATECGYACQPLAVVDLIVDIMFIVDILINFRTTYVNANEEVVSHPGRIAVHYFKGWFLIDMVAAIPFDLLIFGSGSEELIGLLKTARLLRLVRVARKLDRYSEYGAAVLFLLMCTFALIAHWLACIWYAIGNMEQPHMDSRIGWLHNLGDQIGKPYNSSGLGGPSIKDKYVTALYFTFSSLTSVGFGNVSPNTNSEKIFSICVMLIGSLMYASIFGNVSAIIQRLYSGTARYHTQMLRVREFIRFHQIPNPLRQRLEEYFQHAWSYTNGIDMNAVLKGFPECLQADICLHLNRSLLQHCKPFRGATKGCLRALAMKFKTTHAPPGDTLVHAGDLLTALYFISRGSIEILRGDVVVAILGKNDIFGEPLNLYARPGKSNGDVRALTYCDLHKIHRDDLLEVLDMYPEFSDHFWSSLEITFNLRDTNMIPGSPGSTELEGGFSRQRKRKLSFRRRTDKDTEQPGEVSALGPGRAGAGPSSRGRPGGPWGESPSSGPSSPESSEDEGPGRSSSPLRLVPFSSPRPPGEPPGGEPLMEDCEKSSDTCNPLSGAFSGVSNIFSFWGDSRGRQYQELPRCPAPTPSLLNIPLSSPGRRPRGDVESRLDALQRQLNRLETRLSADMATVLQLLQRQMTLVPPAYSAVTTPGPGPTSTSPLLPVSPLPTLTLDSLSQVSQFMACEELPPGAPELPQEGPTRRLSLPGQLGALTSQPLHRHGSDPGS
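U2OS cells transduced with wild-type KCNH2 virus are loaded with FluxOr dye for 45 min, and thallium flux is measured in kinetic reads before and after stimulation buffer. Rate constants are normalized to DMSO controls.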
KCNH2 3.1 block = inhibitors of human KCNH2 3.1 potassium channel isoform. U2OS KCNH2 3.1, thallium flux FluxOr; stronger effect = lower value. activity change, % (tested at about 1.8 µM). 0.95% of 340,000 active;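 active = maximum activity change below -70%; inconclusive = maximum activity change from -70% to -50%; inactive = maximum activity change above -50%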;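 also: thallium influx rate constant from kinetic fluorescence after stimulation buffer; % is scaled to controls: 0 for no effect and ±100 for the full control effect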
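Channel expression came from 3.1 mutant virus (1.77 x 10^8 /mL) applied to suspended U2OS cells for 4 h. Flux was tracked with FluxOr dye plus Red40 quencher, and kinetic rate constants normalized to controls.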
MCF10A rereplic = DNA re-replication induction in MCF 10a cells; MCF 10A DNA re-replication, Hoechst nuclear intensity, 48 h; Potency, µM (highest dose often 46.1 µM), for the others: at the highest dose activity, positive = re-replication, actives largely listed as activators; 2.9% of 350,000 active; also: potency is read from the fitted curve at half-maximal effect; % of control where 0% means no effect; nearly all actives have a fitted effect of over 50% in size
KB-3-1 tox = KB-3-1 parental cell cytotoxicity | 1.4% of 400,000 active | KB-3-1 viability, CellTiter-Glo ATP luminescence, 72 h | Potency, µM (highest dose often 46.1 µM), actives largely listed as cytotoxic | AID 1347075; also: potency is read from the fitted curve at half-maximal effect; % is scaled to controls: 0 for no effect and ±100 for the full control effect; nearly all actives have a fitted effect of over 60% in size
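Cytotoxicity measured as CellTiter-Glo luminescence after 72 h at 37 C. Compound titrations were pinned onto drug-naive KB-3-1 parental adenocarcinoma cells grown in DMEM with 10% FBS, and normalized data fitted to concentration-response curves.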
SW480 rereplic = induces DNA re-replication in SW480 colon adenocarcinoma cells; SW480 DNA re-replication, Hoechst DNA content imaging, 48 h; Potency, µM (top dose mostly 46.1 µM), for the others: top-dose re-replication activation, actives largely listed as activators; 1.8% of 340,000 active; AID 624297; also: potency is read from the fitted curve at half-maximal effect; % of control where 0% means no effect; nearly all actives have a fitted effect of over 55% in size
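250 cells/well; 23 nL cpd via pin tool; 48 hr, 37 C, 5% CO2; Hoechst 40 min; imager read of total nuclear intensity, ex 405/em 500-530 nm.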
KB-V1 cytotox = KB-V1 MDR subline cytotoxicity; AID 1347076; 3.4% of 400,000 active; Potency, µM (top dose mostly 46.1 µM), hits mostly cytotoxic; KB-V1 MDR cells viability, CellTiter-Glo, 72 h; also: potency is read from the fitted curve at half-maximal effect; % is scaled to controls: 0 for no effect and ±100 for the full control effect; nearly all actives have a fitted effect of over 60% in size
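Cytotoxicity via CellTiter-Glo luminescence after 72 h compound exposure at 37 degrees C. Cells: drug-selected KB-V1 line, DMEM phenol-red free plus 10% FBS. Compounds tested at multiple concentrations; normalized data fitted to concentration-effect curves.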
* hit, by the source's call; i = inactive; ? = inconclusive; . = no result shown; ! = not active in a repeat. Unless noted, calls follow the shape of the dose curve; as a rule, active = well fitted curve in the direction sought with a large enough effect; inconclusive = small, poorly fitted or top-dose-only effect, or another doubt; inactive = no such curve, though single readings can be large; an effect the other way counts as inactive or inconclusive.

SMILES	hERG WT inh	KCNH2 3.1 block	MCF10A rereplic	KB-3-1 tox	SW480 rereplic	KB-V1 cytotox
CCOc1cccc(C(=O)Nc2cccc(-c3nnc(-c4ccc(C)cc4)o3)c2)c1	-3.1	-11.8	3.66µM*	13µM*	0.7%	?
O=C(NCc1cccnc1)C1CCN(c2ccc(S(=O)(=O)N3CCOCC3)cc2Cl)CC1	-9.3	-16.2	10.7%	23.1µM*	?	i
C[N+](C)(C)CC(=O)N/N=C/c1c2ccccc2cc2ccccc12	-0.2	17.5	18.4µM*	i	29.7%	?
N#Cc1ccc(N2CCOCC2)nc1	-0.7	1.5	3.2%	i	-0.6%	i
Cc1ccc(S(=O)(=O)Cc2ccc(C(=O)N3CCN(c4cccc(C)c4C)CC3)o2)cc1	8.1	9.7	?	i	2.59µM*	2.91µM*!
COc1cccc(CN2CCC2(C)C(=O)Nc2ccc3c(c2)CCN3C(C)=O)c1F (stereo unspecified)	.	.	.	i	.	i
Cc1nn(C)c2c1c(-c1ccccc1)cc(=O)n2Cc1ccc(F)cc1Cl	.	.	.	i	.	i
Cc1cccc(/C=C/C(=O)c2ccc(NC3=NCCCS3)cc2)c1	-8.0	-32.1	?	?	9.2µM*	?
CC(=O)Nc1cccc(Nc2nc3ccccc3n3c(C)nnc23)c1	.	.	.	i	.	i
CCN1CCN(S(=O)(=O)c2ccc(S(=O)(=O)N(CC)Cc3ccccc3)cc2)CC1	-0.7	-9.1	1.84µM*	i	11.6µM*	?
C/C(=C/c1ccccc1)C(=O)N1CCC(C)CC1	2.4	-9.8	-1.0%	i	?	i
COc1ccc(-c2oc3cc(O)c(OC)c(O)c3c(=O)c2OC)cc1	1.5	0.1	5.17µM*	?	?	?
COCc1cc(CN2CCN(C)CC2)c(O)c2ncccc12	-26.5	-0.9	?	?	?	3.66µM*
Nc1nc(N)c2c(OCC3CCN(Cc4ccccc4F)CC3)cccc2n1	.	.	.	i	.	?
C=Cc1ccc(Cn2nc(-c3ccccc3)ccc2=O)cc1	-14.8	-1.2	?	i	17.8%	i
CCC[N+](C)(C)c1ccc(/C=C/c2ccnc3ccccc23)cc1	.	.	.	1.64µM*	.	?
Cc1ccc(C2(C)NC(=O)N(CC(=O)Nc3ccccc3N3CCCC3)C2=O)cc1 (stereo unspecified)	-1.6	2.1	-2.6%	i	-256.2%	i
CC1CCN(S(=O)(=O)c2ccc(C(=O)Nc3ccccc3-c3nc4ccccc4[nH]3)cc2)CC1	-23.4	-6.1	1.5%	?	1.1%	16.4µM*
CN1CCN(S(=O)(=O)c2ccc(NN)nc2)CC1	-27.3	17.1	-3.7%	i	-5.0%	i
O=c1[nH]nc(SCCS(=O)(=O)c2ccc(F)cc2)n1-c1ccccc1	-4.9	13.0	23.1µM*	i	16.4%	i
O=C(NCc1cccs1)c1ccc2sc(COCCO)nc2c1	.	.	.	i	.	i
COc1ccc(S(=O)(=O)Cc2ccc(C(=O)N3CCN(c4cccc(C)c4)C(C)C3)o2)cc1 (stereo unspecified)	-8.1	-4.4	6.51µM*	3.26µM*	14.6µM*	i
CCC(=O)c1ccc(OCC(O)CN(CCc2ccccc2)Cc2ccccc2)cc1 (stereo unspecified)	-6.2	-70.2*	8.3%	i	?	i
CCN(c1ccc(N=Cc2c(O)n(Cc3ccc(OC)cc3)c(=O)c3ccccc23)cc1)C(C)C	-15.8	-27.4	7.31µM*	i	?	i
O=C(Nc1nnc([C@@H]2C[C@H](O)[C@@H](CO)O2)s1)c1cccc(Oc2ccccc2)c1	.	.	.	i	.	i
SMILES	hERG WT inh	KCNH2 3.1 block	MCF10A rereplic	KB-3-1 tox	SW480 rereplic	KB-V1 cytotox
COC(=O)c1c(Oc2nc(OC)cc(OC)n2)cccc1Oc1nc(OC)cc(OC)n1	-14.3	1.8	-0.7%	i	-0.1%	i
Cc1ccccc1OCCC(=O)Nc1cccc(S(=O)(=O)Nc2ccccc2Cl)c1	3.7	-4.3	?	?	4.7%	11.6µM*
CN(C)c1ccc(/C=c2\[nH]c(=O)/c(=C\c3ccc(N(C)C)cc3)[nH]c2=O)cc1	.	.	.	i	.	i
Cc1ccc(C(C)C)c(OCC(=O)Nn2c(=O)[nH]c3ccccc3c2=O)c1	-1.8	1.3	-0.5%	i	-2.2%	20.6µM*
COc1ccccc1-c1cnc(C(O)c2ccc(C(C)(C)C)cc2)[nH]1 (stereo unspecified)	.	.	.	?	.	20.6µM*
O=C(CCS(=O)(=O)c1cccc2nonc12)Nc1ccc(F)cc1F	.	.	.	i	.	?
Cc1oc(C)c2c(=O)ccc3c(c12)OC(N)=C(C#N)C3c1ccc(F)cc1 (stereo unspecified)	-0.3	-0.7	12.0%	i	-4.2%	i
CCN(CC)CC(O)COc1ccccc1C(=O)CCc1ccccc1 (stereo unspecified)	24.8	-71.1*	?	i	-1.4%	i
O=C1Nc2cc(Cl)c(Cl)cc2N(O)N1c1ccc(Cl)c(Cl)c1	-19.2	-106.8*	-4.9%	i	-1.7%	i
CCOC(=O)c1cnc(-n2nc(C)cc2C)nc1Nc1ccc(C)cc1	5.2	0.7	6.0%	i	-6.6%	1.03µM*
Cc1ccc2c(CN(C)Cc3ccc(OC(F)F)cc3)cc(=O)oc2c1C	5.8	-3.5	15.3%	?	-12.7%	16.4µM*
O=C(CSc1nc2ccccc2c(=O)n1Cc1ccc(F)cc1)NCc1cccs1	-26.2	-95.3*	?	i	-0.4%	?
Cc1ccc(NC(=O)NC2CCN(S(=O)(=O)c3ccc(F)cc3)CC2)cc1	-8.7	4.5	5.7%	i	-7.7%	i
Cc1cc(C(=O)NCCc2ccc(S(N)(=O)=O)cc2)no1	0.9	-0.8	-17.2%	i	-20.5%	i
CSc1ccccc1NC(=O)COC(=O)c1ccccc1Cc1ccccc1	-1.6	-5.1	?	i	-2.4%	?
CCOC(=O)C(C)(C)Sc1ncnc2nc[nH]c12	-5.2	4.4	-0.9%	i	-1.2%	i
Cc1cnc2c(C)cccc2c1/C=C/c1ccc(N(C)C)cc1	.	.	.	?	.	i
Cc1ccc(NC(=O)CNC(=O)c2cccs2)c(O)c1	-0.9	-3.8	1.0%	i	-92.8%	?
